# Compounds without any hit were thinned out: in the full panel of roughly 83,000, 20% have a hit.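 Negative percent growth values reflect cell death: -40 means 40% of the cells present at the start died, and -100 means all died.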 Active and inactive are the calls of the source.
# System: SK-MEL-2 melanoma
# Experiment: NCI-60 one-dose screen, 48 h (100 = growth as untreated, 0 = no growth, -100 = all killed)
# Details: 10 µM unless noted
# Protocol: Growth inhibition of the SK-MEL-2 human tumor cell line is measured as a screen for anti-cancer activity. Cells are grown in 96 well plates and exposed to the test compound for 48 hours. Compounds are tested at a single concentration, which is 10^-5 M for most compounds. The reported endpoint is percent growth (GI% or GIPRCNT), where numbers from 0 - 100% represent growth inhibition, and numbers from -100% - 0 represent cell death. For example, a value of 40 represents 60% growth inhibition. A value of 0 means no net growth occurred over the course of the experiment. A value of -40 indicates 40% of cells at the beginning of the experiment died by the end of the experiment. A value of -100 means all cells are dead at the end of the experiment.
# NCI-60 Human Tumor Cell Lines Screen was performed using the standard one-dose NCI protocol, which is described in more detail at https://dtp.cancer.gov/discovery_development/nci-60/default.htm.
# Compounds with GIPRCNT values below 10 were considered active. Activity score was based on GIPRCNT using the following formula: […]
# Score is 0 for GIPRCNT values of 100 or above, 50 for GIPRCNT values of 0, and 100 for GIPRCNT values of -100.
row,Structure (SMILES),growth
1,O=S(=O)(Nc1ccc2ccccc2c1)N1CCCCC1,8.41% (active)
2,CCn1c(Cc2ccccc2Nc2c(Cl)cccc2Cl)nnc1SCC(=O)Nc1ccccc1C(F)(F)F,79.9% (inactive)
3,Cc1ccc(C)c(NC(=O)c2sc3c(=O)[nH]cnc3c2C)c1,41.4% (inactive)
4,COc1ccc2nc3ccccc3c(NCc3ccc(Cl)cc3)c2c1,71.3% (inactive)
5,CCNCCCn1c2c(c3ccc(Cl)cc3c1=O)C(=O)c1cc(OC)cnc1-2,77.1% (inactive)
6,COc1ccccc1CNCCCN1C(=O)c2ccc3c4c(ccc(c24)C1=O)C(=O)N(CCCOCCCCOCCCN)C3=O,-42.7% (active)
7,C#CCNc1nc(NCCNC(=O)CCl)nc(N(C)CCCCc2ccccc2)n1,98.9% (inactive)
8,O=C(Nc1ccc(Br)cc1)c1ccc(Cl)c(Cl)c1,102% (inactive)
9,COC(=O)c1ccc2c(c1)nc(-c1ccc(Cl)cc1)n2-c1cc(C(C)(C)C)[nH]n1,31.6% (inactive)
10,COc1cc(OC)cc(-c2ccc(-c3ccc(C(=N)N)s3)s2)c1,-85.4% (active)
11,O=c1c2cc(Br)cc(Br)c2nc(-c2ccc(Cl)cc2)n1/N=C/c1cccc(F)c1,59.8% (inactive)
12,Nc1c(C(=O)Nc2cccc(Cl)c2)sc2nc3c(cc12)C(=O)CCC3,69.7% (inactive)
13,CC1OC(n2c3ccccc3c3c4c(c5c6ccccc6[nH]c5c32)C(=O)N(CCN[C@H]2CCC[C@@H]2N)C4=O)CC(O)C1O (stereo not given in full),74.5% (inactive)
14,NC(N)=N/N=C/c1cccc(Cl)c1Cl,106% (inactive)
15,O=C(N/N=C/c1ccc([N+](=O)[O-])o1)c1ccc(O)cc1,24.1% (inactive)
16,Cc1ccccc1Nc1n[nH]c(Cc2ccccc2)n1,83.8% (inactive)
17,CCOC(=O)C1OC2(CCCC2)OC1C(=O)OCC (stereo not given),94.9% (inactive)
18,Clc1cc2nc(-c3ccccc3)c(-c3ccccc3)nc2cc1Cl,87.9% (inactive)
19,N=C(N)c1ccc(-c2ccc(-c3ccco3)o2)cc1F,-66.8% (active)
20,CCOC(=O)Cc1cc(Br)c(OCc2ccccc2)c(Br)c1,94.8% (inactive)

row,Structure (SMILES),growth
1,O=[N+]([O-])c1ccc(N/N=C/c2ccccc2O)nc1,35% (inactive)
2,CC(C)CCSc1nc(-c2ccc(F)cc2)c(C#N)c(N2CCCCC2)n1,85.7% (inactive)
3,NS(=O)(=O)c1ccc(CCn2c(SCC(=O)N/N=C/c3ccccc3O)nc3ccccc3c2=O)cc1,14.2% (inactive)
4,O=C1CCCN1C(O)CCN(Cc1ccccc1)Cc1ccc(Cl)cc1 (stereo not given),101% (inactive)
5,COc1ccc(C2NC(=O)c3cc4c(cc3N2)OCO4)cc1 (stereo not given),10.5% (inactive)
6,Fc1ccc(-c2cnc3nonc3n2)c(F)c1,108% (inactive)
7,CCOC(=O)C#Cc1c(C(=O)OCC)nnn1[C@@H]1O[C@H](COC(C)=O)[C@@H](OC(C)=O)[C@H]1OC(C)=O,95.8% (inactive)
8,COc1cccc(/C(C)=N/NC(=O)CSc2nc3ccccc3c(=O)n2CCc2ccc(S(N)(=O)=O)cc2)c1,30% (inactive)
9,COc1ccc(/C(C)=N/NC(=O)c2ccc(S(C)(=O)=O)cc2)cc1OC,101% (inactive)
10,C=C1C(=O)O[C@H]2[C@H]1CC/C(COC(=O)N[C@@H](Cc1c[nH]c3ccccc13)C(=O)OC)=C\CC[C@@]1(C)O[C@@H]21,41.3% (inactive)
11,O=C(/C=C/c1ccccc1)c1c[nH]c2ccccc2c1=O,95.5% (inactive)
12,N#CCCn1cnc2c(N)ncnc21,106% (inactive)
13,CN(C)c1nc(-c2ccco2)n2nc(-c3ccc(Cl)cc3)cc2n1,99.2% (inactive)
14,CC(C)(C)c1cc(C[P+](c2ccccc2)(c2ccccc2)c2ccccc2)cc(C(C)(C)C)c1O,-39.9% (active)
15,Clc1ccccc1CNc1c2ccccc2nc2ccccc12,55.6% (inactive)
16,O=C(N/N=C/c1ccc([N+](=O)[O-])cc1)c1ccccc1Nc1ccnc(C(F)(F)F)c1,58.5% (inactive)
17,CN(C)CCCn1c(=O)c2cc([N+](=O)[O-])ccc2c2cnc3[nH]ccc3c21,53.7% (inactive)
18,COCc1nc(NS(=O)(=O)c2ccc(N)cc2)nc(C)c1Br,96.6% (inactive)
19,NC(CCC(=O)NC(CS)C(=O)NCC(=O)O)C(=O)O (stereo not given),100% (inactive)
20,CC(=O)C1CCC2C3CC(C)=C4CC(O)CCC4(C)C3CCC12C (stereo not given),94.8% (inactive)

# From PubChem BioAssay (NCI)
